Screening results as filed in PubChem.
Many of the other results were omitted from the sample, so hits are more common in it than they were.
Cycloheximide cs – affects cycloheximide protein synthesis inhibition readout, counter-screen; cell reporter, cycloheximide protein synthesis inhibition counterscreen; max response, %; 300,000 tested, 12% active; in the data active = max response mostly above about 13%, no sharp cut-off; inactive = mostly below about 14%; also: read at 38.3 µM for the half of the compounds with a filed dose; 0% is about no effect
LmPK inhibitor – blocks Leishmania mexicana pyruvate kinase activity; Q27686; purified LmPK, Kinase-Glo ATP luminescence, 1 h; Potency, µM (series often up to 57.5 µM), without a hit: at the highest dose activity change, negative = inhibition, actives largely listed as inhibitors; 290,000 tested, 0.37% active; also: potency is read from the fitted curve at half-maximal effect; % is scaled to controls: 0 for no effect and ±100 for the full control effect
Target sequence (Q27686 whole entry, looked up): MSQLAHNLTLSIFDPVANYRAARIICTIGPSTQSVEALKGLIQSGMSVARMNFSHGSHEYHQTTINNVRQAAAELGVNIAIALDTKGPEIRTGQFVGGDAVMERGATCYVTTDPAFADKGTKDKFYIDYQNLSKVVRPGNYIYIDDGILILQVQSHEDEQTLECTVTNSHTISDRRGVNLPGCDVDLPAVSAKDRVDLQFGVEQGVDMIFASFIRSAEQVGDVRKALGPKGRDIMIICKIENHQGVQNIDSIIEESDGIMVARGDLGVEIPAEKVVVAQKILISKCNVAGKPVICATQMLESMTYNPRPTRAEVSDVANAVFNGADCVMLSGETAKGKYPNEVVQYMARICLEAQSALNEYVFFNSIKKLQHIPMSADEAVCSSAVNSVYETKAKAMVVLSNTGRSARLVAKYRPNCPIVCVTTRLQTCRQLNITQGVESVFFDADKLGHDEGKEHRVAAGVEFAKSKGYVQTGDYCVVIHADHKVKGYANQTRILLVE
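In 50 mM imidazole pH 7.2 with 7 mM MgCl2, LmPK (0.1 nM) turned over PEP (0.5 mM) and ADP (0.1 mM) for 1 h at room temperature. Luciferase read-out of ATP.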
Tb PYK inh – inhibitors of Trypanosoma brucei pyruvate kinase; Q57TT1; TbPYK enzyme, Kinase-Glo Plus ATP luminescence, 45 min; Potency, µM (doses to about 76.8 µM), inactives show at the top dose activity, negative = inhibition, usual class: inhibitors; 410,000 tested, 0.12% active; also: potency is read from the fitted curve at half-maximal effect; % is scaled to controls: 0 for no effect and ±100 for the full control effect; nearly all actives have a fitted effect of over 50% in size
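Assay buffer: 50 mM TEA pH 7.2, 100 mM KCl, 10 mM MgCl2, 0.05% BSA, 0.01% Tween-20. Pyruvate kinase from T. brucei plus substrate met compound, then ADP (130 uM final). Luminescence was read post 45 min RT.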
Giardia FBPA inh – inhibitors of Giardia lamblia fructose-1,6-bisphosphate aldolase; A8B2U2; Potency, µM (titrated, usually from 59.6 µM), inactives show at the top dose activity, negative = inhibition, most hits filed as inhibitors; AID 2451; purified Giardia FBPA; 290,000 tested, 0.71% active; also: potency is read from the fitted curve at half-maximal effect; % is scaled to controls: 0 for no effect and ±100 for the full control effect; nearly all actives have a fitted effect of over 55% in size
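40 nM FBPA preincubated 10 min at RT with compound (up to 57.5 uM final), then substrate plus GAPDH/TPI/NAD/arsenate coupling and diaphorase/resazurin added. Fluorescence read after 20 min at RT, 525/598 nm.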
Shiga inhibitor – blocks Shiga toxin action in Vero cells | AID 2315 | inhibition, % at 38.7 µM | Vero cells, Shiga toxin protein synthesis inhibition reporter | 290,000 tested, 9.2% active; in the data active = inhibition mostly above about 28%, no sharp cut-off; inactive = mostly below about 43%; also: 0% is about no effect
Sm TGR block – blocks Schistosoma mansoni thioredoxin glutathione reductase; AID 485364; Potency, µM (top dose mostly 114 µM), without a hit: at the top dose activity change, negative = inhibition, usual class: inhibitors; Q962Y6; purified TGR, DTNB reduction, TNB absorbance 405 nm; 360,000 tested, 3% active; also: potency is read from the fitted curve at half-maximal effect; % is scaled to controls: 0 for no effect and ±100 for the full control effect; nearly all actives have a fitted effect of over 60% in size
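First, TGR (20 nM dispensed) and NADPH were mixed with compound. Second, a 15 min room-temperature incubation followed. Third, further NADPH and then DTNB were added to start the reaction. Finally, TNB absorbance was monitored kinetically.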
Numbers without * were called inactive; ? = inconclusive; . = no result given; + = active, no number; [ ] = dose if it differs, or a comment. Unless noted, calls follow the shape of the dose curve; as a rule, active = well fitted curve in the direction sought with a large enough effect; inconclusive = small, poorly fitted or top-dose-only effect, or another doubt; inactive = no such curve, though single readings can be large; an effect the other way counts as inactive or inconclusive.

SMILES | Cycloheximide cs | LmPK inhibitor | Tb PYK inh | Giardia FBPA inh | Shiga inhibitor | Sm TGR block
NS(=O)(=O)c1ccc(NC(=S)NC(=O)c2ccco2)cc1 | 7 | 5% | 2% | ? | 9 | 56µM*
Cc1ccc(NC(=S)N(CCC(C)C)C(C)c2ccncc2)c(Cl)c1 (stereo not drawn) | 23* | 2% | -1% | 1% | 35 | 0%
CCCc1cc(C(N)=O)c(NC(=O)c2ccco2)s1 | 29* | -2% | 5% | 2% | + | -29%
CC(=O)Oc1ccc(/C=C2\N=C(C3CCCCC3)OC2=O)cc1 | 4 | 4% | 0% | 4% | -3 | ?
CCCCCCC(=O)N(O)C1CC(=O)N(c2ccc(C)cc2)C1=O (stereo not drawn) | 13 | -1% | . | -7% | 9 | 0.56µM*
Cc1ccc(-c2nc(C)c(CCNS(=O)(=O)c3ccc(F)c(C(F)(F)F)c3)s2)cc1 | . | . | 7% | . | . | -13%
CC(=O)Nc1nc2n(n1)C(c1ccc(F)cc1)C=C(c1ccccc1)N2 (stereo not drawn) | 9 | 3% | -5% | -18% | -14 | 3.2µM*
CC(C)=CC(=O)Nc1nnc(-c2ccccc2C)s1 | 28* | 8% | -2% | 2% | 77* | 7%
COC(=O)/C(=C\C(=O)c1ccccc1)Nc1ccc(OC)cc1 | 50* | 1% | -3% | -23% | 58* | 23%
COC(=O)COc1ccc(NC(=O)c2ccco2)cc1 | 16* | -14% | 0% | -1% | 22 | -5%
CCCCn1nnc(NC(=O)Cc2ccc(Cl)cc2)n1 | 5 | -5% | -6% | -2% | 1 | 9%
CCOc1ccc(C(=O)Nc2ccc3oc(-c4cccc5ccccc45)nc3c2)cc1 | . | . | -5% | . | . | -5%
Cc1ccc(N/C(N)=N/c2nc(C)cc(C)n2)cc1 | -3 | 2% | -5% | 4% | -11 | 0%
O=C(NC1CCN(Cc2ccccc2)CC1)c1ccc(Cn2c(=S)[nH]c3ccc(N4CCOCC4)cc3c2=O)cc1 | 32* | 0% | -8% | -26% | 55* | -14%
O=C(CSc1nnc(-c2ccc(Cl)cc2)n1Cc1ccco1)c1cccs1 | 58* | 0% | -16% | 13% | 44* | 28µM*
CCCC(=O)Nc1sc(C)c(C)c1C#N | -5 | -1% | 8% | -4% | 25 | .
CC[C@H](C)N(C)C(=O)c1cc2ccccc2c(-c2ccccc2Cl)n1 | . | . | . | 8% | . | .
Brc1cccc2sc(N3CCCC3)nc12 | 34* | 6%[11.5 µM] | -6% | 5% | 89 | 13%
Cc1ccc(-c2noc(-c3ccc(N4CCN(C)CC4)c([N+](=O)[O-])c3)n2)cc1 | . | . | 5% | . | . | -5%
COc1ccc(-c2csc(Nc3ccc(Oc4ccccc4)cc3)n2)cc1 | . | . | -6% | . | . | .
O=C(COc1ccccc1C(=O)c1cnn(-c2ccccc2)c1)Nc1ccc2ccccc2c1 | 57* | -2% | -4% | 0% | 20 | -14%
COc1cccc(CN2CCN(C3CCN(c4ccccc4F)CC3)CC2CCO)c1 (stereo not drawn) | 0 | 7% | -7% | 1% | -6 | 22µM*
Cc1nnc(N2C(=O)c3oc4ccccc4c(=O)c3C2c2ccc(F)cc2)s1 (stereo not drawn) | . | . | 13% | . | . | -17%
CC(C)C(NC(=O)C(NC(=O)C1OC2OC(C)(C)OC2C2OC(C)(C)OC12)C(C)C)C(=O)O (stereo not drawn) | 15* | -2% | 2% | 1% | 31* | -3%
Cc1ccc(C)c(NC(=O)N2CCc3ccccc3C2)c1 | 42* | 3% | 1% | . | 78* | 2%
CN(C)C(Cc1ccccc1)C(=O)c1ccccc1 (stereo not drawn) | 33* | 0% | -2% | 4% | 65* | -11%
N/C(=N\OC(=O)c1ccc2c(c1)OCO2)c1cccc([N+](=O)[O-])c1 | 31* | -10% | -23% | 1% | 88 | .
C=CCOc1ccc(/C(O)=C2/C(=O)C(=O)N(CCCn3ccnc3)C2c2ccco2)cc1 (stereo not drawn) | 32* | -1% | 3% | -20% | 65* | ?
Cc1ccc(SCC(=O)Nc2ccccc2C(=O)O)cc1 | 29* | -29% | -17% | 2% | 117* | ?
